From PubChem BioAssay (Tox21)
Results filed as inconclusive are left out. Values without a mark were called inactive. Calls of active or inactive are those of the source. Calls follow the shape of the dose curve; as a rule, active = well fitted activation curve with a large enough effect in the repeat runs; inconclusive = weak or mixed curves; inactive = flat fitted curve, though single readings scatter.
% is scaled to controls: 0 for no effect and ±100 for the full control effect; potency is read from the fitted curve at half-maximal effect.

Test: A CellTox Green Cytotoxicity Assay to monitor cytotoxicity in HEK293 cells - 16 hour (AID 1224888); also: nearly all actives have a fitted effect of over 35% in size
Conditions: CellTox Green fluorescence; series mostly up to 76.8 µM; activity change: at the top concentration
From the text: National Center for Advancing Translational Sciences [NCATS]
NIH Chemical Genomics Center [NCGC]
U.S. Environmental Protection Agency [EPA]
National Institutes of Environmental Health Sciences [NIEHS]
National Toxicology Program [NTP]
Cell-based models are critical for drug discovery. Determining the natural cytotoxic effects resulting from test compounds is an essential research activity. A CellTox Green Cytotoxicity Assay to monitor cytotoxicity in real time of continues cell culture during 40 hours of the compound treatment was used to screen Tox21 10K library compounds in Hek293 cells. CellTox Green Cytotoxicity Assay is a nonlytic, homogeneous, biofluorescent method to measure cytotoxicity in cell culture after experimental manipulation. The assay system uses a proprietary asymmetric cyanine dye that is excluded from viable cells but preferentially stains the dead cell's DNA. […] Viable cells produce no appreciable increases in fluorescence. Therefore, the fluorescence signal produced by the binding interaction with dead cell DNA is proportional to cytotoxicity.
The mixture of Hek293 cell suspension and reagents were dispensed at 600cells/6 ul/well in 1536-well tissue culture treated black solid bottom plates using a Multidrop dispenser. After the assay plates were incubated at a 37 C/5% CO2 incubator for 5 hours, 23 nL of compounds dissolved in DMSO, positive and negative controls was transferred to the assay plate by a pintool work station. The plates were incubated at 37 C for 40 hours. The fluorescence intensity were measured at 0h, 8h, 16h, 24h, 32h and 40h time points using ViewLux plate reader during compound treatment.
In the case of `CCOCCC(=O)OCC`, the “activity change” value is reported as -9.29%. With `CC(C)(C(=O)c1cccnc1)c1cccnc1` the “activity change” value was -5.57% [at 35.3 µM, hits give high values]. For `CC(C)c1ccc(C(=O)N=C(N)N)cc1S(C)(=O)=O`, the “activity change” value was -5.35% [at 35.3 µM, hits give high values]. With `COC(=O)Nc1nc2ccc(C(=O)C3CC3)cc2[nH]1` the “activity change” value was -3.27% [at 35.3 µM, hits give high values]. With `O=c1[nH][nH]c(=O)c2cc([N+](=O)[O-])ccc12` the “activity change” value was -15.5%. In the case of `O=C(O)/C=C/c1ccc(O)c(O)c1`, the “activity change” value is reported as -10.7%. With `CC1=CC[C@@H]2C[C@H]1C2(C)C` the activity change was 1.29% [at 15.8 µM, hits give high values]. In the case of `Oc1cccc2[nH]ccc12`, the “activity change” value is reported as 0.98% [at 35.3 µM, hits give high values]. For `CC(C)(C)C(O)/C=C/c1ccc2c(c1)OCO2` (stereo not given), the “activity change” value was 2.84% [at 35.3 µM, hits give high values]. For `O=C(NC(Cc1cc(=O)[nH]c2ccccc12)C(=O)O)c1ccc(Cl)cc1` (stereo not given), the “activity change” value was -11.9% [at 35.3 µM, hits give high values]. For `C=C(C)C(=O)OCCC(F)(F)C(F)(F)C(F)(F)C(F)(F)C(F)(F)C(F)(F)F`, the “activity change” value was -11.5%. In the case of `CCN(CC)C(=O)N1CCN(C)CC1`, the “activity change” value is reported as -10.4% [at 35.3 µM, hits give high values]. With `Cc1c[nH]c2ccccc12` the “activity change” value was 14.9% [at 35.3 µM, hits give high values]. In the case of `O=C(NS(=O)(=O)/C=C/c1ccccc1)c1ccc(F)cc1Cl`, the “activity change” value is reported as 7.84%. With `Cc1cccc2sc(N)nc12` the “activity change” value was -0.114%. In the case of `Cc1c(C2(c3cc(Br)c(O)c(Br)c3C)OS(=O)(=O)c3ccccc32)cc(Br)c(O)c1Br`, the “activity change” value is reported as -20%. With `Nc1ccc(S(=O)(=O)NCc2ccccc2)cc1` the “activity change” value was -19.8% [at 35.3 µM, hits give high values]. In the case of `O=C1c2ccccc2C(=O)c2c(O)ccc(O)c21`, the Potency is reported as 30.9 µM (active). With `CC(C)C1CCC(C(=O)N[C@H](Cc2ccccc2)C(=O)O)CC1` (stereo not given in full) the “activity change” value was -2.53% [at 35.3 µM, hits give high values]. In the case of `O=P(O)(O)Oc1ccccc1`, the “activity change” value is reported as 12.8%. With `C=Cc1ccc(OC(C)=O)cc1` the “activity change” value was 21.7%. In the case of `CC(=O)C(=O)CC(C)C`, the “activity change” value is reported as -3.48%. With `O=S(=O)(Cl)c1c(Cl)cccc1Cl` the “activity change” value was -0.756%. With `CC(=O)NCCO` the “activity change” value was -1.8%. With `CC[C@H]1OC(=O)[C@H](C)[C@@H](O[C@H]2C[C@@](C)(OC)[C@@H](O)[C@H](C)O2)[C@H](C)[C@@H](O[C@@H]2O[C@H](C)C[C@H](N(C)C)[C@H]2O)[C@](C)(O)C[C@@H](C)C(=O)[C@H](C)[C@@H](O)[C@]1(C)O` the “activity change” value was 0.108% [at 35.3 µM, hits give high values]. In the case of `Cc1ccc(Cl)cc1N`, the “activity change” value is reported as -2.56%. For `CC[C@H]1OC(=O)[C@H](C)[C@@H](O[C@H]2C[C@@](C)(OC)[C@@H](O)[C@H](C)O2)[C@H](C)[C@@H](O[C@@H]2O[C@H](C)C[C@H](N(C)C)[C@H]2O)[C@](C)(O)C[C@@H](C)/C(=N\OCOCCOC)[C@H](C)[C@@H](O)[C@]1(C)O`, the “activity change” value was -5.31% [at 35.3 µM, hits give high values]. In the case of `CC(C)c1ccc(C#N)cc1`, the “activity change” value is reported as 10.9%. With `N[C@@H](Cc1cc(I)c(O)c(I)c1)C(=O)O` the “activity change” value was 0.946% [at 35.3 µM, hits give high values]. For `CC(C)N=C=NC(C)C`, the “activity change” value was -20.6%. For `CC(=O)OCC1=C(C(=O)O)N2C(=O)[C@@H](NC(=O)CSc3ccncc3)[C@H]2SC1`, the “activity change” value was 0.506% [at 35.3 µM, hits give high values]. In the case of `COc1cc(NS(=O)(=O)c2ccc(N)cc2)nc(C)n1`, the “activity change” value is reported as 1.78% [at 35.3 µM, hits give high values]. For `CC(C)CC(O)CC(C)C`, the “activity change” value was -8.61%. In the case of `COC1CCC=CO1` (stereo not given), the “activity change” value is reported as -1.43%. With `c1ccc(CNc2ncnc3c2ncn3C2CCCCO2)cc1` (stereo not given) the “activity change” value was -8.62%. For `FC(F)(F)C(F)(F)C(F)(F)C(F)(F)CCI`, the “activity change” value was -1.54% [at 35.3 µM, hits give high values]. In the case of `Cc1oc(=O)oc1COC(=O)[C@@H]1N2C(=O)[C@@H](NC(=O)[C@H](N)c3ccccc3)[C@H]2SC1(C)C`, the “activity change” value is reported as -0.817% [at 35.3 µM, hits give high values]. For `CC(=O)C(C)=O`, the “activity change” value was -9.54%. For `ClC1=C(Cl)C1(Cl)Cl`, the “activity change” value was -8.48%. With `CC1=CC[C@@]23C[C@@H]1C(C)(C)[C@@H]2CC[C@H]3C` the “activity change” value was 17.8%.
